Our source for the cytotoxicity call values is the antibiotic and cytotoxicity screens of Wong et al. (2023).

In all, about 39,000 compounds went through this assay and about 1,500 (3.8%) were called active. The full list was thinned out, with actives kept by preference.

The assay concerns HSkMC (human skeletal muscle cells). Kind of assay: cytotoxicity call (relative viability < 0.9). The following applies: 10 µM.
Consider `C[C@@H]1CCCCO[C@@H](CN(C)S(=O)(=O)c2cccs2)[C@H](C)CN([C@H](C)CO)C(=O)c2cc(NC(=O)CCC(F)(F)F)ccc2O1`, for which the cytotoxicity call was “inactive”. On to `COCC(=O)N1[C@@H]2c3ccc(C4=CCCCC4)c(=O)n3C[C@@H]2[C@@H](CO)[C@@H]1C(=O)N1CCN(C)CC1`, for which the cytotoxicity call was “inactive”.

For `COc1ccc(NC(=O)N(C)C[C@H]2OCCCC[C@@H](C)Oc3ccc(NC(=O)Nc4cccc5ccccc45)cc3C(=O)N([C@H](C)CO)C[C@@H]2C)cc1`, the cytotoxicity call is “inactive”.

In the case of `O=c1[nH]c2ccc(F)cc2[nH]1`, the cytotoxicity call was “inactive”.

In the case of `C[C@H](CO)N1C[C@H](C)[C@H](CN(C)Cc2ccc(Cl)c(Cl)c2)Oc2ccc(NC(=O)Cc3cn(C)c4ccccc34)cc2CC1=O`, the cytotoxicity call is “inactive”. For the compound `C[C@@H]1CN([C@@H](C)CO)C(=O)Cc2cc(NC(=O)Nc3ccc(F)cc3)ccc2O[C@@H]1CN(C)Cc1ccc(Oc2ccccc2)cc1`, the cytotoxicity call is “inactive”.

As for `Cc1ccc(S(=O)(=O)Nc2ccc3c(c2)CC(=O)N([C@@H](C)CO)C[C@H](C)[C@@H](CN(C)Cc2ccc(-c4ccccc4)cc2)O3)cc1`, the cytotoxicity call was “active”. As for `C[C@H](CO)N1C[C@H](C)[C@@H](CN(C)C(=O)Nc2cccc3ccccc23)Oc2c(NS(=O)(=O)c3ccc(F)cc3)cccc2C1=O`, the cytotoxicity call is “inactive”. As to `Cc1ccc(S(=O)(=O)Nc2ccc3c(c2)C(=O)N([C@@H](C)CO)C[C@@H](C)[C@@H](CN(C)Cc2ccc(C(F)(F)F)cc2)OCCCC[C@@H](C)O3)cc1`, the cytotoxicity call is “active”. Consider `CCOC(=O)Cn1cnc2ccccc2c1=O`, for which the cytotoxicity call was “inactive”.

Regarding `C[C@H]1CN(C(=O)N(C)C)CCN1C(=O)N(C)C`, the cytotoxicity call is “inactive”.

For the compound `C[C@@H]1CCCCO[C@@H](CN(C)C(=O)Nc2ccc(C(F)(F)F)cc2)[C@H](C)CN([C@H](C)CO)C(=O)c2cc(NS(=O)(=O)c3ccc(F)cc3)ccc2O1`, the cytotoxicity call was “inactive”. `Cc1ccc(S(=O)(=O)Nc2cccc3c2O[C@H](CN(C)C(=O)Nc2cccc4ccccc24)[C@@H](C)CN([C@H](C)CO)C3=O)cc1`: the cytotoxicity call was “inactive”.

As to `COc1ccc(S(=O)(=O)Nc2ccc3c(c2)C(=O)N([C@H](C)CO)C[C@H](C)[C@@H](CN(C)Cc2ccc(Cl)c(Cl)c2)OCCCC[C@H](C)O3)cc1`, the cytotoxicity call was “active”. As to `COc1ccc(S(=O)(=O)N(C)C[C@@H]2OCCCC[C@H](C)Oc3ccc(NC(=O)CCC(F)(F)F)cc3C(=O)N([C@H](C)CO)C[C@H]2C)cc1`, the cytotoxicity call was “inactive”. In the case of `COCCOC(=O)N1C(=O)[C@@]2(c3cc(C#CC4(O)CCCCCC4)ccc31)[C@H](C(=O)N1CCCCCCC1)[C@H]1C(=O)O[C@H](c3ccccc3)[C@H](c3ccccc3)N1[C@@H]2c1ccc(OCCO)cc1` it was “inactive”. With `CN1C(=O)[C@@H]2[C@H](N=CN2CCCO)N(C)C1=O`, the cytotoxicity call is “inactive”. With `Cc1c2oc3c(C)ccc(C(=O)N[C@@H]4C(=O)N[C@H](C(C)C)C(=O)N5CCC[C@H]5C(=O)N(C)CC(=O)N(C)[C@@H](C(C)C)C(=O)O[C@@H]4C)c3nc-2c(C(=O)N[C@@H]2C(=O)N[C@H](C(C)C)C(=O)N3CCC[C@H]3C(=O)N(C)CC(=O)N(C)[C@@H](C(C)C)C(=O)O[C@@H]2C)c(N)c1=O`, the cytotoxicity call was “active”.

`C[C@H](CO)N1C[C@H](C)[C@@H](CN(C)Cc2ccc3c(c2)OCO3)Oc2c(NC(=O)Nc3ccc(C(F)(F)F)cc3)cccc2C1=O`: the cytotoxicity call is “active”. As to `FC(F)(F)c1ccccc1/N=C1\CCCc2ccccc21`, the cytotoxicity call was “inactive”.

For `COc1cccc(NC(=O)N(C)C[C@@H]2OCc3ccccc3-c3c(n(C)c4ccccc34)C(=O)N([C@@H](C)CO)C[C@H]2C)c1`, the cytotoxicity call is “inactive”. Regarding `COc1ccc(S(=O)(=O)N(C)C[C@@H]2Oc3ccc(NS(=O)(=O)c4cn(C)cn4)cc3C(=O)N([C@@H](C)CO)C[C@@H]2C)cc1`, the cytotoxicity call was “inactive”. Consider `C[C@@H]1CN([C@H](C)CO)C(=O)c2cc(NS(=O)(=O)c3ccc(F)cc3)ccc2O[C@@H]1CN(C)Cc1ccc(-c2ccccc2)cc1`, for which the cytotoxicity call is “active”. The value for `C[C@@H]1CN([C@@H](C)CO)C(=O)Cc2cc(NC(=O)Cn3cnnn3)ccc2O[C@H]1CN(C)C(=O)Nc1ccc(F)cc1` was “inactive”. `COc1ccc(CN(C)C[C@@H]2OCCCC[C@H](C)Oc3ccc(NC(=O)Nc4ccc(C(F)(F)F)cc4)cc3C(=O)N([C@@H](C)CO)C[C@H]2C)cc1`: the cytotoxicity call is “active”.

With `C[C@@H]1CN([C@@H](C)CO)S(=O)(=O)c2ccc(C#Cc3ccncc3)cc2O[C@H]1CN(C)C(=O)Nc1ccc2c(c1)OCO2`, the cytotoxicity call was “active”. As for `CCS(=O)(=O)CCn1c([N+](=O)[O-])cnc1C`, the cytotoxicity call was “inactive”. Take `COc1ccc(NC(=O)Nc2ccc3c(c2)C(=O)N([C@H](C)CO)C[C@@H](C)[C@@H](CN(C)CC2CCCCC2)OCCCC[C@@H](C)O3)cc1`: the cytotoxicity call was “active”. `CO[C@H]1/C=C/C[C@H](C)[C@@H](C)S(=O)(=O)NC(=O)c2ccc3c(c2)N(C[C@@H]2CC[C@H]21)C[C@@]1(CCCc2cc(Cl)ccc21)CO3`: the cytotoxicity call is “active”.

With `C[C@H]1CN([C@@H](C)CO)C(=O)c2cc(NS(=O)(=O)c3ccccc3)ccc2O[C@H]1CN(C)Cc1ccc(Oc2ccccc2)cc1`, the cytotoxicity call is “inactive”. On to `CC/C(=C\C(=O)O)c1ccccc1`, for which the cytotoxicity call is “inactive”. The value for `C[C@H](CO)N1C[C@H](C)[C@@H](CN(C)Cc2ccc(-c3ccccc3)cc2)Oc2c(NC(=O)CCCCCC(=O)Nc3ccccc3N)cccc2C1=O` was “inactive”. As to `C[C@H](CO)N1C[C@H](C)[C@H](CN(C)Cc2ccc(C(F)(F)F)cc2)OCCCC[C@H](C)Oc2ccc(NS(=O)(=O)c3ccc(Cl)cc3)cc2C1=O`, the cytotoxicity call is “active”.

Regarding `C[C@@H]1CN([C@H](C)CO)C(=O)c2cc(NC(=O)Nc3ccc4c(c3)OCO4)ccc2O[C@@H](C)CCCCO[C@@H]1CN(C)Cc1ccc(C(F)(F)F)cc1`, the cytotoxicity call is “inactive”. The value for `C[C@H](CO)N1C[C@H](C)[C@@H](CN(C)S(=O)(=O)c2cn(C)cn2)Oc2ccc(NC(=O)CCC(F)(F)F)cc2CC1=O` was “inactive”. The value for `C[C@@H]1CN([C@@H](C)CO)C(=O)c2cccc(NC(=O)Nc3ccccc3)c2O[C@H]1CN(C)Cc1ccc(-c2ccccc2)cc1` was “active”; that for `CC(=O)NCCn1cccc1` was “inactive”. With `C[C@H](CO)N1C[C@H](C)[C@H](CN(C)C(=O)NC2CCCCC2)Oc2ccc(NS(=O)(=O)c3cn(C)cn3)cc2CC1=O`, the cytotoxicity call was “inactive”. Turning to `C[C@@H]1CCCCO[C@H](CN(C)Cc2ccccc2)[C@@H](C)CN([C@@H](C)CO)C(=O)c2cc(NC(=O)Nc3cccc4ccccc34)ccc2O1`, the cytotoxicity call was “active”.
